Among the data in PubChem BioAssay AID463173 (ICCB-Longwood Screening Facility, Harvard Medical School, 2010) are survival values, retold here.

Screen size: about 52,000 compounds; about 4,300 (8.3%) were called active. Rule as the data show it: active = survival mostly below about 52% (no sharp cut-off); inactive = mostly above about 56%. Many of the other results were omitted from the sample, so actives are more common in it than they were.

The subject of this test is DeltatarO mutant. The experiment in a line: S. aureus survival, RN4220 and DeltatarO strains – OD600, teichoic acid synthesis inhibitors, primary screen (AID 463173). To be noted: S. aureus RN4220 wild type/DeltatarO growth, OD600, 18 h, hits give low values, screened at 18.75 µg/mL (by protocol).
As for `COc1ccc(C2C(C(=O)Nc3cccnc3)=C(C)Nc3nc(SCc4ccccc4)nn32)cc1` (configuration not stated), the survival is 57% (inactive).

On to `COc1ccc(OC)c(NC(=O)CCc2nc(-c3ccc(C)cc3)no2)c1`, for which the survival is 70% (inactive).

On to `Cc1ccc(-n2ncc3c(NCCCc4ccccc4)ncnc32)cc1`, for which the survival was 89% (inactive).

Regarding `Cc1ccc(C(=O)/C=C/c2cn(CC(O)CN3CCCCCC3)c3ccccc23)cc1` (configuration not stated), the survival was 12% (active).

Take `CC(C)c1ccc(NC(=O)Cn2cc(S(=O)(=O)Cc3cccc(Cl)c3)c3ccccc32)cc1`: the survival is 76% (inactive).

On to `Cc1cc(C)cc(OCCSc2nc(-c3ccc(C(C)(C)C)cc3)nc3cc(=O)[nH]n23)c1`, for which the survival was 83% (inactive).

For the compound `Cc1ccc(NC(=O)c2nc[nH]c2C(=O)N2CCCCC2)c(C(=O)c2ccccc2)c1`, the survival is 82% (inactive).

On to `O=C(NCc1ccc(Cl)cc1)c1ccc2oc(=O)n(Cc3ccccc3)c2c1`, for which the survival is 109% (inactive).

Turning to `O=C(Nc1cc(C(F)(F)F)ccc1Cl)c1noc2c1CCCCC2`, the survival is 82% (inactive).

On to `CCN(CC)c1ccc(C(=O)N2CCC(c3ccncc3)CC2)cc1`, for which the survival is 88% (inactive).

`COc1cccc(CNC(=O)CCc2c(C)c3cc4c(C)coc4c(C)c3oc2=O)c1`: the survival was 55% (inactive).

Regarding `COc1ccc(C2CC(=O)c3cc(-c4nc(-c5ccc(C)cc5)cs4)c(=O)[nH]c3C2)cc1` (configuration not stated), the survival is 76% (inactive).

On to `CC1CCc2nc(NC(=O)Cc3ccc(Cl)cc3)sc2C1` (configuration not stated), for which the survival is 46% (active).

Turning to `Cc1ccc(NC(=O)CN2CCCN(Cc3ccccc3Cl)S2(=O)=O)c(C)c1`, the survival is 17% (active).

For `Cc1ccc2c(=O)cc(C(=O)Nc3ccc(S(=O)(=O)Nc4ncccn4)cc3)oc2c1C`, the survival is 76% (inactive).

As to `Cc1ccccc1C(=O)Nc1ccc2oc(-c3ccc(Cl)c(Cl)c3)nc2c1`, the survival is 64% (inactive).

With `O=C1COc2ccc(-c3cc(-c4ccc(F)cc4)c4c(n3)-c3cc(Cl)ccc3OC4)cc2N1`, the survival is 88% (inactive).

In the case of `COC(=O)c1ccc([C@@H]2Nc3c(cccc3C(F)(F)F)[C@@H]3C=CC[C@@H]32)cc1`, the survival was -3% (active).

On to `Cc1ccc(C)c(NC(=O)n2ncc3cc(Cl)ccc32)c1`, for which the survival is 82% (inactive).

Regarding `COc1ccc(Cn2ccc3nc(C)c(C(=O)Nc4ccc(F)cc4)cc3c2=O)cc1`, the survival was 20% (active).

`CN1CCN(C(CNC(=O)C(=O)Nc2ccc(Cl)cc2)c2cccnc2)CC1` (configuration not stated): the survival was 86% (inactive).

`CSc1ccc(CNC(=O)c2ccc3c(c2)N(C)C(=O)C2CCCCN32)cc1` (configuration not stated): the survival is 92% (inactive).

Turning to `CCc1ccc2[nH]c3nc(SCC(=O)OC(C)C)nnc3c2c1`, the survival was 108% (inactive).

For the compound `COC(=O)c1ccccc1NC(=O)CSc1c2c(nc3ccc(Cl)cc13)CCCC2`, the survival was 86% (inactive).

In the case of `CC(NC1CCCC1)c1ccccc1` (configuration not stated), the survival is 84% (inactive).

`CCS(=O)(=O)N1CCc2cc(C(=O)Nc3cc(OC)c(Cl)cc3OC)ccc21`: the survival is 43% (active).

Take `Fc1ccc(CNCCCSc2nnnn2-c2ccccc2)cc1`: the survival is 97% (inactive).

Consider `COc1ccc(CN(Cc2ccco2)c2cnc(S(C)(=O)=O)nc2C(=O)Nc2ccc(C)c(Cl)c2)cc1`, for which the survival is 47% (inactive).

As to `CCc1ccc(-c2nc3ccc(Br)cc3c(C(=O)O)c2C)s1`, the survival was 39% (active).

Consider `CCCCCN1C(C(=O)c2ccccc2)=C(NC(C)=O)c2ccccc2S1(=O)=O`, for which the survival was 58% (inactive).

As to `Cc1ccccc1CNC(=O)CCSCc1cnn(-c2ccccc2)c1-n1cccc1`, the survival is 64% (inactive).

For `Cn1c(SCc2ccccc2)nnc1-c1ccccc1`, the survival was 93% (inactive).

For `O=S(=O)(c1ccc(-c2cnc(C3CC3)o2)cc1)N1CCN(c2ccccc2F)CC1`, the survival is 87% (inactive).

Turning to `CCc1ccc(S(=O)(=O)c2cn(Cc3ccccc3F)c3cc(OC)c(OC)cc3c2=O)cc1`, the survival was 70% (inactive).

For `CC(=O)c1ccc(NC(=O)c2cn(-c3ccccc3)nc2-c2ccc(Br)cc2)cc1`, the survival was 75% (inactive).

Turning to `O=C(CSc1c2c(nc3ccccc13)CCC2)Nc1ccc(F)cc1`, the survival is 127% (inactive).

Consider `CNc1oc(-c2ccc(COc3ccc(C)cc3)o2)nc1C#N`, for which the survival is 77% (inactive).

Take `O=c1oc2ccccc2cc1-c1cn2cc(Cc3ccc(Br)cc3)sc2n1`: the survival is 66% (inactive).

For `CCn1c(=O)c2cc(C(=O)N(C)c3cc(C)ccc3C)sc2c2ccccc21`, the survival was 105% (inactive).

As to `CCC(C(=O)Nc1cc(OC)ccc1OC)n1nc(-c2ccccc2)c2c(c1=O)CCCC2` (configuration not stated), the survival is 35% (active).

In the case of `O=c1c(-c2ccc(Cl)cc2)c(C(F)(F)F)oc2c(CN3CCCCC3)c(O)ccc12`, the survival is 134% (inactive).

With `O=C(NCCc1ccccc1)c1ccc2c(c1)N(Cc1ccc(F)cc1)C(=O)CS2`, the survival was 74% (inactive).

For the compound `Cc1ccc(Cn2c(=O)n(CC3CCC(C(=O)N4CCOCC4)CC3)c(=O)c3sccc32)cc1` (configuration not stated), the survival is 75% (inactive).

As to `COc1ccc(C(=O)Nc2ccc3oc(-c4ccc5ccccc5c4)nc3c2)cc1Br`, the survival is 63% (inactive).

Regarding `O=C(COCc1cc(-c2cccs2)on1)N1CCN(c2ccc(F)cc2)CC1`, the survival was 98% (inactive).

With `CC1CCN(S(=O)(=O)c2ccc3c(ccc(=O)n3CC(=O)Nc3ccc(C(C)C)cc3)c2)CC1`, the survival was 0% (active).

In the case of `CCCCC(CC)CNC(=O)CCCc1nnc2n(CCC)c(=O)c3sccc3n12` (configuration not stated), the survival was 75% (inactive).

For `CCc1c(C)sc(NC(=O)c2cc(-c3ccc(OC)c(OC)c3)on2)c1C#N`, the survival is 149% (inactive).

As to `Cn1c(=O)n(C)c2cc(N3CCOCC3)c(NC(=O)c3ccc(Cl)cc3)cc21`, the survival was 87% (inactive).

In the case of `Cc1ccc(OCCn2nnc3sc4c(c3c2=O)CCC(C)C4)cc1` (configuration not stated), the survival is 54% (inactive).

As for `CCCCn1c(=NC(=O)C(C)(C)Oc2ccc(Cl)cc2)c(C(=O)OCC)cc2c(=O)n3ccccc3nc21`, the survival was 60% (inactive).

As to `Cc1ccc(CNC(=O)c2oc3c(c2C)-c2nn(Cc4ccc(Cl)cc4)cc2CC3)cc1`, the survival is 57% (inactive).

`CC(C)S(=O)(=O)c1oc(-c2ccc(F)cc2)nc1S(=O)(=O)c1ccccc1`: the survival is 33% (active).

For `CCC(=O)N1CCc2cc(Br)cc(S(=O)(=O)N3CCCC(C(=O)Nc4ccc(OC)cc4OC)C3)c21` (configuration not stated), the survival is 65% (inactive).

For `CCCCn1cc2c(c1-c1ccccc1Br)c(=O)n(C)c(=O)n2C`, the survival was 76% (inactive).

For the compound `CC(=O)c1ccc(NS(=O)(=O)c2cnc(N)nc2)cc1`, the survival is 6% (active).

Regarding `COc1ccc(CSc2nc3ccncc3n2CC(=O)Nc2cc(C)cc(C)c2)cc1`, the survival is 60% (active).

With `Cc1ccc2c(c1)N(CC(=O)Nc1ccccc1C(F)(F)F)C(=O)c1cccnc1O2`, the survival was 100% (inactive).

In the case of `Cc1ccc(Nc2c(-c3ccc(C)s3)nc3ccccn23)cc1`, the survival is 31% (active).

For the compound `Cc1csc2nc(COc3ccc(NC(=O)C(C)C)cc3)cc(=O)n12`, the survival was 98% (inactive).

In the case of `CC(C)CCNC(=O)CN1C(=O)CSc2ccc(S(=O)(=O)N3CCC(C)CC3)cc21`, the survival is 72% (inactive).

Turning to `CN(Cc1ccccc1)S(=O)(=O)c1ccc(F)c(C(=O)Nc2ccccc2C(F)(F)F)c1`, the survival was -5% (active).
